Laboratory results reported in PMC4336329 (PLoS ONE, 2015).
The whole screen tested about 310,000 compounds, of which about 14,000 (4.5%) showed an effect of 50% or more. Effects have a minus sign here. The list comes from a sample in which strong results are over-represented; it also holds similar structures and randomly drawn compounds.

These molecules were tested against human ether-à-go-go-related gene (hERG) potassium channel (human, UniProt Q12809) (assay: primary screen, population patch clamp on CHO cells stably expressing hERG; higher = less effect of the substance).
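Also: peak tail current of the secondary pulse compared with the same well before compound.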

Chain of human ether-à-go-go-related gene (hERG) potassium channel (Q12809 whole entry, looked up): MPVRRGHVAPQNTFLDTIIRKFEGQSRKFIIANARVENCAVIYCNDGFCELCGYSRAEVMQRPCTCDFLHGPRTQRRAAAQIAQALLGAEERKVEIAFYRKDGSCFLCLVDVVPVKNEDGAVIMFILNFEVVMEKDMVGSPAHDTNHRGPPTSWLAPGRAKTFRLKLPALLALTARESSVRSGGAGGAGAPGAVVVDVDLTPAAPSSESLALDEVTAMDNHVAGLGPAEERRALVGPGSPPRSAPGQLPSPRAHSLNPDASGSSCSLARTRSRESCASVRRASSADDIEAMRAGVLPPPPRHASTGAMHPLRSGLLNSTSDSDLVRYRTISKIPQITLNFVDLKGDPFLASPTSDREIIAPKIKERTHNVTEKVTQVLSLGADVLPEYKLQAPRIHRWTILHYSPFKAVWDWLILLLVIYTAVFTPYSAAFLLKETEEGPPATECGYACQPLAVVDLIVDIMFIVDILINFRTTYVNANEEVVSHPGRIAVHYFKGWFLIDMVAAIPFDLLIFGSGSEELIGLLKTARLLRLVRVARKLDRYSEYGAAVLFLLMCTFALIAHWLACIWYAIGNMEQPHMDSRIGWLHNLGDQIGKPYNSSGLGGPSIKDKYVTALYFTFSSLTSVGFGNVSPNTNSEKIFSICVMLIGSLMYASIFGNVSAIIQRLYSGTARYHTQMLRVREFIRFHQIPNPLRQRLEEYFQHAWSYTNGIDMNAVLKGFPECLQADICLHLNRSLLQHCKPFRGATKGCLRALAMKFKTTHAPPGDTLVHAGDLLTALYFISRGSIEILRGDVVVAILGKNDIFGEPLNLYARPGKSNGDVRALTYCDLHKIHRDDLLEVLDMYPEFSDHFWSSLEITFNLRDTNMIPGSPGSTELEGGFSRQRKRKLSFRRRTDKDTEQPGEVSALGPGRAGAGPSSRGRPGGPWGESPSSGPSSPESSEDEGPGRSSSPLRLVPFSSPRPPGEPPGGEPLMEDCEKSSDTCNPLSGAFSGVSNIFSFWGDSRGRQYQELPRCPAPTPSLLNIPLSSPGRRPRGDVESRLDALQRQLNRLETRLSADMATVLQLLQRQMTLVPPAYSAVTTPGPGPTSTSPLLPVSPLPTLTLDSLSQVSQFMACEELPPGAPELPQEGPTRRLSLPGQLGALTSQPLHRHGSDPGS

Question: With `COc1cc(CN2CCCC(C(=O)c3ccc4c5c(cccc35)CC4)C2)cc(OC)c1O` (stereo not drawn) as the molecule, how does the “hERG current change (%, negative = inhibition) at 10uM” value read?
Answer: -53%

Question: With `CS(=O)(=O)N1CCN(C(=O)c2cc3ccccc3oc2=O)CC1` as the molecule, how does the “hERG current change (%, negative = inhibition) at 10uM” value read?
Answer: -0.0734%

Question: With `COc1ccccc1/C=C/C1=NC(=C\C=C/c2ccccc2)/C(=O)O1` as the molecule, how does the “hERG current change (%, negative = inhibition) at 10uM” value read?
Answer: 3.98%

Question: For `COc1ccc(N2CCN(CC(O)COc3ccc(C)c(C)c3)CC2)cc1.Cl` (stereo not drawn), which “hERG current change (%, negative = inhibition) at 10uM” value is on record?
Answer: -43.7%

Question: `Cn1c(=O)cc(N2CCCCC2)[nH]c1=O` was tested. Which “hERG current change (%, negative = inhibition) at 10uM” value did it give?
Answer: 9.92%

Question: Which “hERG current change (%, negative = inhibition) at 10uM” value does the source give for `Cc1nn(C(C)c2n[nH]c(=S)n2-c2ccc(F)cc2)c(C)c1[N+](=O)[O-]` (stereo not drawn) here?
Answer: 13.3%

Question: `Cc1cccc(N2CCN(C(=O)COc3cc(=O)n(C)c4ccccc34)CC2)c1C` was tested. Which “hERG current change (%, negative = inhibition) at 10uM” value did it give?
Answer: -61.2%

Question: For `COc1ccc(Br)cc1CN1CCN(C(=O)c2cccc(F)c2)CC1.O=C(O)C(=O)O`, which “hERG current change (%, negative = inhibition) at 10uM” value is on record?
Answer: -39.2%

Question: For `COc1ccc(C(=O)N2CCCC2(C#N)c2ccccc2)cc1[N+](=O)[O-]` (stereo not drawn), which “hERG current change (%, negative = inhibition) at 10uM” value is on record?
Answer: -41%

Question: `COC(=O)C1=C(C)N(Cc2ccccc2)C(=NCC(C)C)N[C@H]1c1ccccc1` was tested. Which “hERG current change (%, negative = inhibition) at 10uM” value did it give?
Answer: -55.9%

Question: Which “hERG current change (%, negative = inhibition) at 10uM” value does the source give for `O=C(C1=C[C@@H](c2coc3ccccc3c2=O)C[C@@H](OCCCCO)O1)N1CCOCC1` here?
Answer: 7.47%

Question: For `O=C(c1ccccc1)N1CCN(CCc2ccccn2)CC1`, which “hERG current change (%, negative = inhibition) at 10uM” value is on record?
Answer: 8.41%

Question: With `Cc1ccc(S(=O)(=O)N(C)C)cc1NC(=O)c1ccncc1` as the molecule, how does the “hERG current change (%, negative = inhibition) at 10uM” value read?
Answer: 4.33%

Question: For `COC(=O)c1c(C)[nH]c(C(=O)CN(C)CC(=O)Nc2cccc(F)c2)c1C`, which “hERG current change (%, negative = inhibition) at 10uM” value is on record?
Answer: -22.2%

Question: With `COc1ccc(OCC(=O)Nc2ccccc2N2CCN(C)CC2)cc1` as the molecule, how does the “hERG current change (%, negative = inhibition) at 10uM” value read?
Answer: -38.6%

Question: `CC(Nc1ccccc1CO)C(=O)Nc1cccc(Cl)c1Cl` (stereo not drawn) was tested. Which “hERG current change (%, negative = inhibition) at 10uM” value did it give?
Answer: 5.35%

Question: With `Cc1nn(CCc2nn[nH]n2)c2nc(-c3ccccc3)cc(C(F)(F)F)c12` as the molecule, how does the “hERG current change (%, negative = inhibition) at 10uM” value read?
Answer: 19.3%

Question: Which “hERG current change (%, negative = inhibition) at 10uM” value does the source give for `CC(C)[C@H]1CN=C2N(CCNC(=O)CCC3CCCCC3)[C@H](Cc3ccc(O)cc3)CN21` here?
Answer: -40.2%

Question: For `Cc1cc(C)n(CC(O)Cn2ccc3ccccc32)n1` (stereo not drawn), which “hERG current change (%, negative = inhibition) at 10uM” value is on record?
Answer: -12.5%

Question: `Cc1cc(C(=O)Nc2ccc(F)cc2C)n(-c2ccccc2)n1` was tested. Which “hERG current change (%, negative = inhibition) at 10uM” value did it give?
Answer: 12.6%

Question: How did the “hERG current change (%, negative = inhibition) at 10uM” value turn out when `O=C(/C=C/c1cccc([N+](=O)[O-])c1)N1CCN(c2ccccc2F)CC1` was run?
Answer: -38.9%

Question: Which “hERG current change (%, negative = inhibition) at 10uM” value does the source give for `CC(/C=N/NC(=O)c1nn(C)c(C)c1Br)=C\c1ccccc1` here?
Answer: -53.8%

Question: `O=c1[nH]cc(NCCNc2ncc(C(F)(F)F)cc2Cl)c(=O)[nH]1` was tested. Which “hERG current change (%, negative = inhibition) at 10uM” value did it give?
Answer: 3.6%

Question: With `Cc1cccc(CSc2nc3c(c(-c4cccs4)c2C#N)CN(C)CC3)c1` as the molecule, how does the “hERG current change (%, negative = inhibition) at 10uM” value read?
Answer: -13.1%

Question: With `COc1c(C)cc(Br)cc1C(=O)Nc1ccc(Cc2ccncc2)cc1` as the molecule, how does the “hERG current change (%, negative = inhibition) at 10uM” value read?
Answer: -3.5%

Question: With `CCOc1ccc2nc(N(CCCN(C)C)C(=O)c3ccc4c(c3)CCCC4)sc2c1.Cl` as the molecule, how does the “hERG current change (%, negative = inhibition) at 10uM” value read?
Answer: -14.1%

Question: For `Cc1ccc(-c2nc(CS(=O)CC(=O)N3CCN(c4ccc(F)cc4)CC3)c(C)o2)cc1` (stereo not drawn), which “hERG current change (%, negative = inhibition) at 10uM” value is on record?
Answer: -42%

Question: For `Cc1occc1C(=O)N1CCCC(N2CCN(c3cccc(C(F)(F)F)c3)CC2)C1` (stereo not drawn), which “hERG current change (%, negative = inhibition) at 10uM” value is on record?
Answer: -38.9%

Question: `O=C(Cc1ccccc1)N[C@@H](Cc1ccccc1)C(=O)O` was tested. Which “hERG current change (%, negative = inhibition) at 10uM” value did it give?
Answer: 7.29%

Question: With `Cc1ccc(SCCSc2ncccn2)cc1` as the molecule, how does the “hERG current change (%, negative = inhibition) at 10uM” value read?
Answer: -2.38%

Question: With `C(#CCN1CCCC1)CC(c1ccccc1)c1ccccc1.Cl` as the molecule, how does the “hERG current change (%, negative = inhibition) at 10uM” value read?
Answer: -50.5%

Question: Which “hERG current change (%, negative = inhibition) at 10uM” value does the source give for `Cc1ccc(S(=O)(=O)N(C)c2ccc(C(=O)N3CCN(Cc4ccc5c(c4)OCO5)CC3)cc2)cc1` here?
Answer: -44.1%

Question: Which “hERG current change (%, negative = inhibition) at 10uM” value does the source give for `COc1ccc(S(=O)(=O)N2CCC(N3CCCC3)CC2)cc1` here?
Answer: 22.3%

Question: Which “hERG current change (%, negative = inhibition) at 10uM” value does the source give for `CCOC(=O)C1CCN(Cc2ccc(OCc3ccccc3)cc2)CC1.O=C(O)C(=O)O` here?
Answer: -62%

Question: With `O=S(=O)(c1ccc(Cl)cc1)c1nc(-c2ccccc2F)oc1NCCCN1CCOCC1` as the molecule, how does the “hERG current change (%, negative = inhibition) at 10uM” value read?
Answer: -10.4%

Question: Which “hERG current change (%, negative = inhibition) at 10uM” value does the source give for `Cc1ccc(C(=O)Nc2nc3ccccc3n2CCN2CCCC2)cc1` here?
Answer: -53.8%

Question: `CC(COc1ccccc1Cc1ccccc1)N1CCCCC1.O=P(O)(O)O` (stereo not drawn) was tested. Which “hERG current change (%, negative = inhibition) at 10uM” value did it give?
Answer: -70.1%

Question: Which “hERG current change (%, negative = inhibition) at 10uM” value does the source give for `O=C(NCc1ccco1)c1cc(-c2ccccc2)nn1CC1CC(c2cccnc2)=NO1` (stereo not drawn) here?
Answer: -63.9%

Question: Which “hERG current change (%, negative = inhibition) at 10uM” value does the source give for `CSc1ccc(-c2nc(CN(C)C3CCOC3)c(C)o2)cc1` (stereo not drawn) here?
Answer: -31.4%

Question: For `COC(=O)c1ccc(/C=C/c2c(-c3ccc(OC)cc3)oc3ccccc23)cc1`, which “hERG current change (%, negative = inhibition) at 10uM” value is on record?
Answer: 7.39%

Question: `CCOC(=O)C1CCN(Cc2cccc(OCc3ccccc3)c2)CC1.O=C(O)C(=O)O` was tested. Which “hERG current change (%, negative = inhibition) at 10uM” value did it give?
Answer: -43.2%

Question: For `CCN1CCN(c2ccc(S(=O)(=O)N3CCOCC3)cc2NC(=O)c2ccc(Cl)cc2Cl)CC1`, which “hERG current change (%, negative = inhibition) at 10uM” value is on record?
Answer: -38.4%

Question: `O=C(CCl)N1CCN2C(=O)c3ccccc3C12c1ccc(Cl)cc1` (stereo not drawn) was tested. Which “hERG current change (%, negative = inhibition) at 10uM” value did it give?
Answer: -1.56%

Question: How did the “hERG current change (%, negative = inhibition) at 10uM” value turn out when `O=C(c1ccccc1)N1CCN(Cc2ccc3c(c2)OCO3)CC1` was run?
Answer: 11.5%

Question: Which “hERG current change (%, negative = inhibition) at 10uM” value does the source give for `COc1ccc(CN(CCCN2CCOCC2)C(=O)Nc2ccccc2)cc1OC` here?
Answer: -10.9%

Question: `Cc1ccc(CNC(=O)COC(=O)CSc2ccc(Br)cc2C)cc1` was tested. Which “hERG current change (%, negative = inhibition) at 10uM” value did it give?
Answer: 10.9%

Question: Which “hERG current change (%, negative = inhibition) at 10uM” value does the source give for `CCCCC1OC23CCCCC2C(C#N)(C(=N)O3)C1(C#N)C#N` (stereo not drawn) here?
Answer: 4.17%

Question: With `CC(C)n1c(NCc2cccs2)nc2ccccc21` as the molecule, how does the “hERG current change (%, negative = inhibition) at 10uM” value read?
Answer: -12.6%

Question: How did the “hERG current change (%, negative = inhibition) at 10uM” value turn out when `COc1cccc(CN2CCN(Cc3[nH]c4ccccc4c3C)CC2CCO)c1` (stereo not drawn) was run?
Answer: -60.5%

Question: How did the “hERG current change (%, negative = inhibition) at 10uM” value turn out when `OCCNc1nc2nonc2nc1NCCO` was run?
Answer: 11%

Question: How did the “hERG current change (%, negative = inhibition) at 10uM” value turn out when `O=C(c1ccc(Cl)cc1)N1CCN(c2ccc(F)cc2)CC1` was run?
Answer: -34%

Question: For `O=C(/C=C/c1ccc(F)cc1)NCCCN1CCN(CCCNC(=O)/C=C/c2ccc(F)cc2)CC1`, which “hERG current change (%, negative = inhibition) at 10uM” value is on record?
Answer: -73.2%

Question: `O=C(C1COc2ccccc2O1)N1CCN(c2ccccc2F)CC1` (stereo not drawn) was tested. Which “hERG current change (%, negative = inhibition) at 10uM” value did it give?
Answer: 9.47%

Question: How did the “hERG current change (%, negative = inhibition) at 10uM” value turn out when `Cc1c(C(=O)NCc2ccc(S(N)(=O)=O)cc2)oc2ccc(Cl)cc12` was run?
Answer: 10%
